Results: the supplement of paper PMC8975748
Where a name gives a salt, the structure may show the parent alone. ± gives the standard deviation of the averaged measurements.

The molecules below were run on Saccharomyces cerevisiae BY4741 SeMeCo community (assay: mean cell size (pixel area) (pixels); higher = larger cells). Conditions: 10 µM; 24 h; SM minimal medium.
Procedure, shortened: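 The test system was a fluorescent Saccharomyces cerevisiae BY4741 community with four plasmids, each restoring one auxotrophy and carrying a fluorescent marker. Cells were grown for 24 h in SM medium with drug at a final 10 µM in 384-well plates, then fixed with paraformaldehyde and imaged by automated confocal microscopy for Harmony analysis of mean cell pixel area per well. Values represent the average of 3 replicates. Same SeMeCo high-content imaging drug screen: Selleck FDA-approved drugs at 10 µM, 24 h in SM medium, 384-well plates, 3 replicates.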

**Q.** With `OC(CCN1CCCCC1)(c1ccccc1)C1CCCCC1` (stereo not given) [Trihexyphenidyl hydrochloride] as the molecule, how does the mean cell size read?
**A.** 12.5 ± 0.24

**Q.** For `Cc1nc(=O)c2cc(CN(C)c3ccc(C(=O)N[C@@H](CCC(=O)O)C(=O)O)s3)ccc2[nH]1` [Raltitrexed], which mean cell size is on record?
**A.** 13.1 ± 0.36

**Q.** `CN[C@@H]1[C@@H](O)[C@@H](O[C@@H]2[C@@H](O)[C@H](O[C@H]3OC(CN)=CC[C@H]3N)[C@@H](N)C[C@H]2N)OC[C@]1(C)O` [Sisomicin sulfate] was tested. Which mean cell size did it give?
**A.** 12.12 ± 0.053

**Q.** How did the mean cell size turn out when `COc1ccc2[nH]c([S+]([O-])Cc3ncc(C)c(OC)c3C)nc2c1` (stereo not given) [Omeprazole Sodium] was run?
**A.** 12.1 ± 0.19

**Q.** For `COc1ccc(C(Cl)=C(c2ccc(OC)cc2)c2ccc(OC)cc2)cc1` [Chlorotrianisene], which mean cell size is on record?
**A.** 12.6 ± 0.13

**Q.** `Clc1ccc(C(Cn2ccnc2)OCc2csc3c(Cl)cccc23)c(Cl)c1` (stereo not given) [Sertaconazole nitrate] was tested. Which mean cell size did it give?
**A.** 12.5 ± 0.29

**Q.** For `Cc1c(S(=O)(=O)O)oc2c1C(=O)C(=O)c1c-2ccc2c1CCCC2(C)C` [Tanshinone IIA sulfonate (sodium)], which mean cell size is on record?
**A.** 11.85 ± 0.095

**Q.** With `CCOC(=O)C1=C(COCCN)NC(C)=C(C(=O)OC)C1c1ccccc1Cl` (stereo not given) [Amlodipine Besylate] as the molecule, how does the mean cell size read?
**A.** 12.6 ± 0.18

**Q.** `COc1nc2ccc(Br)cc2cc1[C@@H](c1ccccc1)[C@@](O)(CCN(C)C)c1cccc2ccccc12` [Bedaquiline fumarate] was tested. Which mean cell size did it give?
**A.** 11.2 ± 0.16

**Q.** Which mean cell size does the source give for `Cc1nc(C)c(Cl)c(O)c1Cl` [Clopidol] here?
**A.** 12.22 ± 0.083

**Q.** `CCN(CC)CCOC(=O)c1ccc(N)cc1` [Procaine] was tested. Which mean cell size did it give?
**A.** 12.2 ± 0.13

**Q.** For `COc1ccc(CN2CCN(C(c3ccc(F)cc3)c3ccc(F)cc3)CC2)c(OC)c1OC` [Lomerizine 2HCl], which mean cell size is on record?
**A.** 12.443 ± 0.0032

**Q.** With `COC(=O)C1=C(C)NC(C)=C(C(=O)OCCN2CCN(C(c3ccccc3)c3ccccc3)CC2)C1c1cccc([N+](=O)[O-])c1` (stereo not given) [Manidipine 2HCl] as the molecule, how does the mean cell size read?
**A.** 12 ± 0.3

**Q.** For `Cc1ccnc(NS(=O)(=O)c2ccc(N)cc2)n1` [Sulfamerazine], which mean cell size is on record?
**A.** 12.5 ± 0.16

**Q.** With `O=C(O)CCNC(=O)c1ccccc1` [Betamipron] as the molecule, how does the mean cell size read?
**A.** 12.6 ± 0.21

**Q.** For `CNS(=O)(=O)CCc1ccc2[nH]cc(C3CCN(C)CC3)c2c1` [Naratriptan HCl], which mean cell size is on record?
**A.** 12.4 ± 0.17

**Q.** `C[C@H]1COc2c(C3(N)CC3)c(F)cc3c(=O)c(C(=O)O)cn1c23` [Pazufloxacin mesylate] was tested. Which mean cell size did it give?
**A.** 12.5 ± 0.28

**Q.** Which mean cell size does the source give for `CNCc1cc(-c2ccccc2F)n(S(=O)(=O)c2cccnc2)c1` [Vonoprazan Fumarate (TAK-438)] here?
**A.** 12.3 ± 0.26

**Q.** With `CC(=O)OCC1=C(C(=O)O)N2C(=O)[C@@H](NC(=O)CSC(=NC(C)C)NC(C)C)[C@H]2SC1` [Cefathiamidine] as the molecule, how does the mean cell size read?
**A.** 12.3 ± 0.14

**Q.** How did the mean cell size turn out when `CO/N=C(/C(=O)N[C@@H]1C(=O)N2C(C(=O)OCOC(=O)C(C)(C)C)=C(C)CS[C@H]12)c1csc(N)n1` [Cefetamet pivoxil hydrochloride] was run?
**A.** 12.46 ± 0.1

**Q.** How did the mean cell size turn out when `Nc1nc2c(ncn2COC(CO)CO)c(=O)[nH]1` [Ganciclovir] was run?
**A.** 12.4 ± 0.16

**Q.** How did the mean cell size turn out when `CC1(C)S[C@@H]2[C@H](NC(=O)C(C(=O)O)c3ccccc3)C(=O)N2[C@H]1C(=O)O` (stereo not given in full) [Carbenicillin disodium] was run?
**A.** 12.53 ± 0.098

**Q.** Which mean cell size does the source give for `CC(C)[N+](C)(CCOC(=O)C1c2ccccc2Oc2ccccc21)C(C)C` [Propantheline bromide] here?
**A.** 12.5 ± 0.22

**Q.** `O=C(c1ccc(OCCN2CCCCC2)cc1)c1c(-c2ccc(O)cc2)sc2cc(O)ccc12` [Raloxifene] was tested. Which mean cell size did it give?
**A.** 12.3 ± 0.38

**Q.** For `C#C[C@]1(OC(C)=O)CC[C@H]2[C@@H]3CCC4=C[C@@H](OC(C)=O)CC[C@@H]4[C@H]3CC[C@@]21C` [Ethynodiol diacetate], which mean cell size is on record?
**A.** 12.3 ± 0.37

**Q.** How did the mean cell size turn out when `C=CC[N+]1([C@H]2C[C@H]3[C@@H]4CC[C@H]5C[C@H](O)[C@@H](N6CCOCC6)C[C@]5(C)[C@H]4CC[C@]3(C)[C@H]2OC(C)=O)CCCC1` [Rocuronium Bromide] was run?
**A.** 12.44 ± 0.065

**Q.** How did the mean cell size turn out when `CC(C(=O)O)c1ccc2c(c1)CC(=O)c1ccccc1S2` (stereo not given) [Zaltoprofen] was run?
**A.** 12.82 ± 0.12

**Q.** How did the mean cell size turn out when `Clc1ccc(CCC(Cn2ccnc2)Sc2c(Cl)cccc2Cl)cc1` (stereo not given) [Butoconazole] was run?
**A.** 12.08 ± 0.019

**Q.** Which mean cell size does the source give for `CC(=O)OCC1=C(C(=O)O)N2C(=O)[C@@H](NC(=O)Cc3cccs3)[C@H]2SC1` [Cephalothin] here?
**A.** 12.7 ± 0.19

**Q.** For `CCOc1ccc2ccccc2c1C(=O)N[C@@H]1C(=O)N2[C@@H]1SC(C)(C)[C@@H]2C(=O)O` [Nafcillin Sodium], which mean cell size is on record?
**A.** 12.2 ± 0.23

**Q.** With `CC1(C)CC[C@]2(C(=O)O)CC[C@]3(C)C(=CC[C@@H]4[C@@]5(C)CC[C@H](O)C(C)(C)[C@@H]5CC[C@]43C)[C@@H]2C1` [Oleanolic Acid] as the molecule, how does the mean cell size read?
**A.** 12.4 ± 0.22

**Q.** `Cc1nnc(SCC2=C(C(=O)O)N3C(=O)[C@@H](NC(=O)Cn4cnnn4)[C@H]3SC2)s1` [Cefazolin Sodium] was tested. Which mean cell size did it give?
**A.** 12.24 ± 0.096

**Q.** With `CCCSc1ccc2[nH]c(NC(=O)OC)nc2c1` [Albendazole] as the molecule, how does the mean cell size read?
**A.** 12.59 ± 0.075

**Q.** With `CC[C@H](C)C(=O)O[C@H]1C[C@H](O)C=C2C=C[C@H](C)[C@H](CC[C@@H](O)C[C@@H](O)CC(=O)O)[C@H]21` [Pravastatin] as the molecule, how does the mean cell size read?
**A.** 12.2 ± 0.19

**Q.** For `CC[C@@H]1/C=C(\C)C[C@H](C)C[C@H](OC)[C@H]2O[C@@](O)(C(=O)C(=O)N3CCCC[C@H]3C(=O)O[C@H](/C(C)=C/[C@@H]3CC[C@H](Cl)[C@H](OC)C3)[C@H](C)[C@@H](O)CC1=O)[C@H](C)C[C@@H]2OC` [Pimecrolimus], which mean cell size is on record?
**A.** 11.6 ± 0.16

**Q.** For `CCCOc1ccc2[nH]c(NC(=O)OC)nc2c1` [Oxibendazole], which mean cell size is on record?
**A.** 12.26 ± 0.1

**Q.** How did the mean cell size turn out when `CC(=O)[C@H]1CC[C@H]2[C@@H]3CCC4=CC(=O)CC[C@]4(C)[C@H]3CC[C@]12C` [Progesterone] was run?
**A.** 12.5 ± 0.23

**Q.** Which mean cell size does the source give for `Cc1cc(O)cc(C)c1Cl` [Chloroxylenol] here?
**A.** 12.7 ± 0.17

**Q.** Which mean cell size does the source give for `CCOc1ccc(NC(C)=O)cc1` [Phenacetin] here?
**A.** 12.6 ± 0.17

**Q.** For `C=CCc1ccc(O)c(-c2ccc(O)c(CC=C)c2)c1` [Honokiol], which mean cell size is on record?
**A.** 12.6 ± 0.22
